Measurements as given in PubChem BioAssay AID720519 (National Center for Advancing Translational Sciences (NCATS), 2013).
Records with an inconclusive call do not appear. Where a call stands in place of a potency, no number is given. Activity calls are given as the source filed them. The call rests on the fitted dose curve; in most records, active means well fitted activation curve with a large enough effect; inconclusive means small, poorly fitted or top-dose-only effect; inactive means flat fitted curve, though single readings scatter.

Experiment: qHTS for Inhibitors of Cell Surface uPA Generation: Confirmatory Assay for Cherry-picked Compounds
Conditions: cell surface uPA activity generation, qHTS confirmation; series mostly up to 115 µM
From the text: The overall objective of this project is to perform a quantitative high throughput screen (qHTS) to identify novel compounds that inhibit the generation of cell surface urokinase activity. The urokinase plasminogen activator (uPA) is one of the two primary endogenous systems that mediate plasminogen activation into plasmin. Members of this system, including uPA and its receptor (uPAR), are overexpressed in several malignant tumors. This system plays a major role in adhesion, migration, invasion and metastasis of cancer cells. Small molecule inhibitors of the uPA system will serve as probes to understand the molecular mechanisms of the uPA cascade and better understanding the micro-environmental circumstances that facilitate the activation of plasminogen by uPA, and finally may provide novel candidate agents for anticancer drug therapy.
[…] […] Upon inhibition of the uPA activation cascade, the subsequent cell surface uPA activity-dependent translocation of LF into the cytoplasm is inhibited. ATP-Lite is used to measure intracellular ATP concentrations (measure cell viability) which remain increased if LF entry into the cytoplasm is inhibited. This validation assay was performed using a small set of cherry picked compounds. Activation of cell viability (increase in luminescence signal) due to inhibition of the cell surface uPA generation is the desired outcome of this assay.
NIH Chemical Genomics Center [NCGC]
NIH Molecular Libraries Probe Centers Network [MLPCN]
Assay Submitter (PI): Thomas Bugge, National Institute of Dental and Craniofacial Research, NIH
Cultured RAW 264.7 were dispensed into 1536-well clear bottom, white walled tissue culture plates at a density of 4000 cells/well and were incubated overnight (12-16 h) at 37 C in a 5% CO2 incubator. Serially diluted compounds (1:5 dilution) in 23 nl DMSO were added to cells (0.0024 uM to 3.83 uM final concentration). […] Compound and reagent-treated plates were incubated for 24 h at 37 C in a 5% CO2 incubator. Three microliter of PerkinElmer ATPlite was then added to each well and luminescence was detected using the PerkinElmer ViewLux plate reader for a 5 sec exposure.
Potency means the concentration at half of the fitted maximal effect.

Structure (SMILES)	Potency
CCCCNc1c(-c2ccc(-c3cccc(Cl)c3)cc2)nc2ccccn12	inactive
CC1CC(C)CN(CCCNC(=O)CN2C(=O)CSc3ccc(S(=O)(=O)N4CCOCC4)cc32)C1 (stereo not given)	inactive
CCCCCN(C(=O)CCC(=O)OCCOc1cccc(Cl)c1)c1c(N)n(CCCC)c(=O)[nH]c1=O	inactive
CC(C)N1CCc2c(sc(NC(=O)CCc3ccccc3)c2C(N)=O)C1	inactive
O=C(c1cc([N+](=O)[O-])cc([N+](=O)[O-])c1)N(c1ccccn1)c1ccccn1	inactive
O=C(NCCCn1cccn1)C1CCC(=O)N(Cc2ccccc2F)C1 (stereo not given)	inactive
O=C(NCc1ccco1)/C(=C\c1cccs1)NC(=O)c1ccccc1	inactive
COc1cc2oc(=O)ccc2cc1[C@H](O)[C@@H](O)C(C)(C)O	inactive
CC(C)c1ccc(C2/C(=C(\O)c3ccc4c(c3)OCCO4)C(=O)C(=O)N2CCN2CCOCC2)cc1 (stereo not given)	inactive
COc1ccc(C(=O)NNC(=O)Cc2ccc(Cl)cc2)cc1	inactive
Cc1nc(N2CCN(c3ccc(Cl)cc3)CC2)[nH]c(=O)c1C	inactive
CC1CCCN(S(=O)(=O)c2cccc([N+](=O)[O-])c2)C1 (stereo not given)	inactive
CCCc1nc2c(=O)n(C)c(=O)[nH]c2n1CCC	inactive
O=C(NCC1CCCO1)c1ccc(NC(=O)c2ccc([N+](=O)[O-])cc2)cc1 (stereo not given)	inactive
Cc1ccc(C)c(-c2ccc(=O)n(Cc3c(F)cccc3Cl)n2)c1	inactive
CCOc1cc(N2CCOCC2)c(OCC)cc1NC(=O)c1[nH]c(C)c(C(C)=O)c1C	inactive
COC(=O)C1=CN(Cc2ccc(F)cc2)C=C(C(=O)OC)C1c1ccc(O)c(OC)c1	inactive
Cc1cccc(CNc2ccc(C(CC(N)=O)NC(=O)c3cccc(Br)c3)cc2[N+](=O)[O-])c1 (stereo not given)	inactive
CN(C)CCNC(=O)Nc1ccc([N+](=O)[O-])cc1	inactive
Cc1c(C(=O)N2CCN(S(=O)(=O)c3cccs3)CC2)oc2ccc(F)cc12	inactive

Structure (SMILES)	Potency
CC1CCCC(NC(=O)CNC(=S)N(Cc2ccccc2)Cc2cccs2)C1C (stereo not given)	inactive
Cc1ccc(CN2CCN(Cc3cc4ccccc4o3)CC2CCO)cc1 (stereo not given)	inactive
CSc1ccccc1OCc1cc(C(=O)NCCCn2nc(C)cc2C)no1	inactive
Cc1nc(C(=O)N2CCC(n3nccc3NC(=O)Nc3ccccc3Cl)CC2)cs1	inactive
N#Cc1cccc(NC(=O)Cn2cnc(S(=O)(=O)N3CCOCC3)c2)c1	inactive
Clc1ccc(-c2nc3ccccn3c2CN2CCSCC2)cc1	inactive
C[C@H](CO)N1C[C@H](C)[C@@H](CN(C)C(=O)Nc2ccccc2)Oc2c(NS(=O)(=O)c3ccccc3)cccc2C1=O	inactive
O=[N+]([O-])c1ccccc1C=NNC(=S)NN=Cc1ccccc1[N+](=O)[O-]	inactive
Cc1cccc(NC(=O)C2CCCN(S(=O)(=O)c3ccc4[nH]c(=O)ccc4c3)C2)c1 (stereo not given)	inactive
CN(C)C(=O)NC(NC(=S)Nc1ccccc1)C(Cl)(Cl)Cl (stereo not given)	inactive
O=C(CSc1nnnn1-c1cccc(F)c1)Nc1nc2ccccc2s1	inactive
O=C(c1cccc(F)c1)N1CCN(Cc2cccc(Br)c2)CC1	inactive
Cn1c(=O)c(=O)n(C)c2cc(S(=O)(=O)CCC(=O)Nc3ccc(F)cc3)ccc21	inactive
COc1ccc(-n2nnnc2SCC(=O)Nc2nnc(C)s2)cc1	inactive
O=C(c1ccc(NC(=S)NCc2ccc(Cl)cc2)cc1)N1CCCCC1	inactive
Cc1ccc(S(=O)(=O)NC(=O)Nc2nccs2)cc1	inactive
CCCc1nn2c(=O)cc(CSCC(=O)Nc3ccccc3)nc2s1	inactive
CC(C)(C)NC(=O)C(c1cccs1)N(C(=O)c1csnn1)c1ccccc1F (stereo not given)	inactive
C=CC[n+]1c(/C=C/c2ccc(OC(C)=O)c(OC)c2)ccc2ccccc21	inactive
CC1=CC(C)(C)N2C(=O)C3(NCCc4c3[nH]c3ccccc43)c3cc(C)cc1c32 (stereo not given)	2330 nM (active)
